# PubChem BioAssay (EPA / NIEHS)
# Records with an inconclusive call do not appear. Calls of active or inactive are those of the source. Rule for the calls: active = hit-call score of the fitted dose curve at least 0.9, where 1 is the maximum; inconclusive = response in the unintended direction; inactive = score below 0.9.
# How the values were obtained:
# [1] = Tanguay_ZF_120hpf_MORT_legacy: (Legacy) Oregon State University Tanguay Lab 120 Hour Post-fertilization zebrafish Assay for Mortality (AID 2283633);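 for AC50: fitted as increase in binary mortality versus DMSO negative control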
# In short: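 Mortality endpoint from a multiplexed whole-embryo zebrafish screen. Dechorionated wild-type embryos received compound at 6 hpf and remained under static exposure at 28C until 120 hpf, with death noted as a present/absent call.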
# [2] = Tanguay_ZF_120hpf_YSE_legacy: (Legacy) Oregon State University Tanguay Lab 120 Hour Post-fertilization zebrafish Assay for Yolk Sac Edema (AID 2283634)
# In short: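 Readout: presence or absence of yolk sac edema at 120 hpf, fitted upward against DMSO controls. Exposure ran statically from 6 hpf in dechorionated embryos kept at 28C.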
# [3] = Tanguay_ZF_120hpf_EYE_legacy: (Legacy) Oregon State University Tanguay Lab 120 Hour Post-fertilization zebrafish Assay for Eye Malformation (AID 2283636);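 note: binary presence or absence of eye malformation scored by brightfield in 120 hpf larvae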
# In short: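 5D wild-type embryos, pronase-dechorionated at 4 hpf; static exposure 6–120 hpf, 28C, dark; DMSO 0.64% final; 5uM trimethyltin chloride positive control. Binary eye-defect scoring at 120 hpf; dead embryos not scored.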
# [4] = Tanguay_ZF_120hpf_SNOU_legacy: (Legacy) Oregon State University Tanguay Lab 120 Hour Post-fertilization zebrafish Assay for Snout Malformation (AID 2283637)
# In short: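 Binary brightfield scoring of snout malformation at 120 hpf. Dechorionated 5D wild-type embryos, one per well, static exposure from 6 hpf at 28C, sealed and dark; final DMSO 0.64% (vol/vol), DMSO as baseline; 5uM trimethyltin chloride positive control.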
# [5] = Tanguay_ZF_120hpf_JAW_legacy: (Legacy) Oregon State University Tanguay Lab 120 Hour Post-fertilization zebrafish Assay for Jaw Malformation (AID 2283638)
# In short: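 Static waterborne exposure of dechorionated wild-type (Tropical 5D) zebrafish from 6 to 120 hpf at 28C, 0.64% DMSO vehicle; 5uM trimethyltin chloride served as positive control. Jaw morphology recorded as binary at 120 hpf.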
# [6] = Tanguay_ZF_120hpf_OTIC_legacy: (Legacy) Oregon State University Tanguay Lab 120 Hour Post-fertilization zebrafish Assay for Otic Vesicle Malformation (AID 2283639)
# In short: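 Statically exposed wild-type 5D zebrafish embryos, kept sealed and dark at 28C through 120 hours post fertilization, were examined by brightfield microscopy for otic vesicle defects. Responses were recorded as present or absent and analysed relative to DMSO.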
# [7] = Tanguay_ZF_120hpf_BRAI_legacy: (Legacy) Oregon State University Tanguay Lab 120 Hour Post-fertilization zebrafish Assay for Brain Malformation (AID 2283641)
# In short: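 Brain malformation in Tropical 5D zebrafish was recorded as a binary endpoint after static compound exposure from early development to 120 hpf at 28C. Activity was analysed against DMSO as negative control.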
# [8] = Tanguay_ZF_120hpf_SOMI_legacy: (Legacy) Oregon State University Tanguay Lab 120 Hour Post-fertilization zebrafish Assay for Somite Malformation (AID 2283647)
# In short: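 5D WT zebrafish; chorion removed 4 hpf; 1 embryo/well from 6 hpf; static exposure to 120 hpf, 28C, 0.64% DMSO final. Endpoint: somite malformation, binary, brightfield. Mortality excluded.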
# [9] = Tanguay_ZF_120hpf_CFIN_legacy: (Legacy) Oregon State University Tanguay Lab 120 Hour Post-fertilization zebrafish Assay for Caudal Fin Malformation (AID 2283649)
# In short: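 Embryos were collected from Tropical 5D wild-type adults and dechorionated at 4 hpf. At 6 hpf each was exposed, one per well, at 0.64% DMSO and 28C. At 120 hpf fin morphology was scored; dead embryos were excluded.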
# [10] = Tanguay_ZF_120hpf_PIG_legacy: (Legacy) Oregon State University Tanguay Lab 120 Hour Post-fertilization zebrafish Assay for Pigmentation Malformation (AID 2283650)
# In short: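 Brightfield scoring of pigmentation malformation at 120 hpf, recorded as binary present/absent per larva. Exposure: dechorionated 5D wild-type embryos, one per well, static from 6 hpf at 28C, final DMSO 0.64% (vol/vol). Dead embryos not scored.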
# [11] = Tanguay_ZF_120hpf_PE_legacy: (Legacy) Oregon State University Tanguay Lab 120 Hour Post-fertilization zebrafish Assay for Pericardial Edema (AID 2283640)
# In short: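 Read-out is the presence or absence of pericardial edema at 120 hpf under brightfield, with gain of signal fitted against DMSO controls. Larvae (5D wild-type) were statically exposed at 28C with 0.64% final DMSO.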
# [12] = Tanguay_ZF_120hpf_CIRC_legacy: (Legacy) Oregon State University Tanguay Lab 120 Hour Post-fertilization zebrafish Assay for Circulatory Malformation (AID 2283651)
# In short: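 Embryos are dechorionated at 4 hpf, plated one per well at 6 hpf, then held under static exposure at 28C until 120 hpf. Malformations are recorded as binary calls; mortality excludes other endpoints.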
# [13] = Tanguay_ZF_120hpf_PFIN_legacy: (Legacy) Oregon State University Tanguay Lab 120 Hour Post-fertilization zebrafish Assay for Pectoral Fin Malformation (AID 2283648);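 note: each larva judged yes or no for fin defect by brightfield with dead larvae skipped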
# In short: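 Binary pectoral fin malformation call at 120 hpf by brightfield microscopy; 5D wild-type zebrafish, chorion removed at 4 hpf, one embryo per well from 6 hpf, static exposure at 28C; DMSO (0.64% final) as baseline.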
# [14] = Tanguay_ZF_120hpf_AXIS_legacy: (Legacy) Oregon State University Tanguay Lab 120 Hour Post-fertilization zebrafish Assay for Body Axis Malformation (AID 2283635)
# In short: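 Static 6–120 hpf chemical exposure of dechorionated wild-type 5D zebrafish, one per well at 28C; morphology endpoint scored binary at 120 hpf relative to DMSO control.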
Compound,outcome [1],outcome [2],outcome [3],outcome [4],outcome [5],outcome [6],outcome [7],outcome [8],outcome [9],outcome [10],AC50 [1],outcome [11],outcome [12],outcome [13],outcome [14]
CC(C)COC(=O)CCCCC(=O)OCC(C)C,inactive,inactive,inactive,inactive,inactive,inactive,inactive,inactive,inactive,inactive,–,–,–,–,–
CCN(CC)CCOc1ccc(C(=C(Cl)c2ccccc2)c2ccccc2)cc1,–,inactive,inactive,–,inactive,inactive,inactive,–,inactive,–,26.9 µM (active),inactive,inactive,–,–
NC=O,inactive,inactive,inactive,inactive,inactive,inactive,inactive,inactive,inactive,inactive,–,inactive,–,inactive,–
O=C(O)c1cccnc1,inactive,inactive,inactive,inactive,inactive,inactive,inactive,inactive,–,–,–,inactive,inactive,inactive,inactive
C#CC(O)C(CC)CCCC (centres undefined),inactive,inactive,inactive,inactive,inactive,inactive,inactive,–,inactive,inactive,–,inactive,inactive,inactive,inactive
CC(=O)O,inactive,inactive,inactive,–,inactive,inactive,inactive,inactive,–,inactive,–,inactive,inactive,–,inactive
Cn1cnc2c1c(=O)[nH]c(=O)n2C,inactive,inactive,inactive,inactive,inactive,inactive,inactive,inactive,–,inactive,–,–,inactive,inactive,–
CCCC(=O)O,inactive,inactive,inactive,inactive,–,–,inactive,inactive,inactive,–,–,inactive,inactive,inactive,–
CC(=O)OCC(COC(C)=O)OC(C)=O,inactive,inactive,inactive,inactive,inactive,inactive,inactive,inactive,inactive,inactive,–,inactive,inactive,inactive,–
Nc1nc(=S)c2[nH]cnc2[nH]1,inactive,inactive,inactive,inactive,inactive,–,–,–,inactive,inactive,–,inactive,–,inactive,–
O=NO,inactive,inactive,inactive,inactive,–,–,–,inactive,inactive,inactive,–,inactive,inactive,–,–
O=C(O)CC(O)(CC(=O)O)C(=O)O,inactive,inactive,inactive,–,inactive,inactive,inactive,inactive,inactive,inactive,–,inactive,inactive,inactive,–
C/C=C/C=C/C(=O)O,inactive,–,inactive,inactive,inactive,–,inactive,inactive,inactive,inactive,–,inactive,inactive,inactive,–
CC(N)=O,inactive,inactive,inactive,inactive,inactive,inactive,inactive,inactive,–,inactive,–,inactive,inactive,inactive,inactive
CC(=O)CC(c1ccccc1)c1c(O)c2ccccc2oc1=O (centres undefined),inactive,inactive,–,–,inactive,–,–,inactive,inactive,inactive,–,–,inactive,inactive,inactive
